# From PubChem BioAssay (NCATS)
# Results filed as inconclusive are left out. A call without a number means that no potency is given here. Active and inactive are the calls of the source. Unless noted, the call rests on the fitted dose curve.
# Tested on: not listed separately
# Assay: qHTS for Inhibitors of Plasmodium falciparum (HB3) proliferation (AID 504318; active means well fitted curve in the direction sought with a large enough effect; an effect the other way counts as inactive or inconclusive; further: nearly all actives have a fitted effect of over 60% in size; further: potency means the concentration at half of the fitted maximal effect)
# Conditions: P. falciparum HB3 in erythrocytes, SYBR Green DNA, 72 h; series mostly up to 7.21 µM
# Summary of the method: (§1)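 Erythrocytes infected with P. falciparum line (0.3% parasitemia, 2.5% hematocrit final) incubated with compounds 72 h at 37 °C, 5% CO2; SYBR Green lysis buffer added, fluorescence read next day. Normalized to 0.29 uM artemisinin and DMSO.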
row,SMILES,Potency
1,C[C@@H]1C[C@](C)(C(=O)c2ccco2)C=C1c1ccco1,inactive
2,C=CCN1c2ccccc2[C@]23C[C@@H](C(=O)OC)N(C(=O)Nc4ccccc4F)C2=NC(C(=O)OC)=C(C(=O)OC)[C@H]13,inactive
3,CC(C)(C)Nc1oc(-c2ccccc2)nc1-c1ccccc1,inactive
4,CCCCC1=CC2=C(c3ccco3)C(=O)C(C)(OC(=O)c3ccc(OC)cc3)C(=O)C2=CN1c1ccc(OC)cc1 (stereo unspecified),inactive
5,CC(=O)C1=C(C)N(Cc2ccccc2)C(=O)NC1c1ccc(Br)cc1 (stereo unspecified),inactive
6,COC(=O)C1=C(C(=O)OC)[C@@H]2N(C)c3ccccc3[C@@]23C[C@@H](C(=O)OC)N(C(=O)c2ccco2)C3=N1,inactive
7,O=C(c1ccccc1)[C@@H]1O[C@@H]1c1ccccc1,inactive
8,C[C@@H]1CC[C@H]2C(=O)O[C@H](COc3ccc(C(C)(C)C)cc3)CN2[C@@H]1c1ccc(Br)cc1,inactive
9,COC(=O)N[C@@H](c1cccc(F)c1)[C@]1(C(=O)OC)CCCC1=O,inactive
10,CCCC[C@]12Cc3cc(OC)c(OC)cc3[C@H](O1)C1=C(CC3(CCCCC3)OC1=O)O2,inactive
11,Cc1ccccc1Nc1oc(-c2ccccc2)nc1-c1ccccc1,1690 nM (active)
12,CC(C)=CCN1C(=O)[C@]2(O[C@H](C)CC3=CCCC32)c2c(Br)cccc21 (stereo partly specified),inactive
13,C=CCNC(=O)N1CCc2nc(CCCC)c3c(c2C1)CO[C@@H](C)C3,inactive
14,COC(=O)CC=C1c2ccccc2OC[C@@H](OC)[C@H]1C,inactive
15,CC(C)=CCN1C(=O)C2(CC(C)=C[C@@H](C)O2)c2c(Br)cccc21 (stereo partly specified),inactive
16,C=CCN=C1NC(CCc2ccccc2)C(C(=O)OC)=C(C)N1CC (stereo unspecified),inactive

# Tested on: not listed separately
# Assay: qHTS for Inhibitors of Plasmodium falciparum (CP250) proliferation (AID 504320; active means well fitted curve in the direction sought with a large enough effect; an effect the other way counts as inactive or inconclusive)
# Conditions: P. falciparum CP250 in erythrocytes, SYBR Green DNA, 72 h; series mostly up to 6.7 µM
# Summary of the method: as §1
row,SMILES,Potency
1,C[C@@H]1C[C@](C)(C(=O)c2ccco2)C=C1c1ccco1,inactive
2,C=C(C)C1CC23C(=O)[C@]4(C(=O)c5ccccc5)C[C@@]5(C)CCC(CC2C1(C)C)(C4=O)[C@@]35OC (stereo partly specified),inactive
3,C=CCN1c2ccccc2[C@]23C[C@@H](C(=O)OC)N(C(=O)Nc4ccccc4F)C2=NC(C(=O)OC)=C(C(=O)OC)[C@H]13,inactive
4,CC(C)(C)Nc1oc(-c2ccccc2)nc1-c1ccccc1,inactive
5,COC(=O)C1=C(C(=O)OC)[C@@H]2N(C)c3ccccc3[C@@]23C[C@@H](C(=O)OC)N(C(=O)c2ccco2)C3=N1,inactive
6,COC(=O)N[C@@H](c1cccc(F)c1)[C@]1(C(=O)OC)CCCC1=O,inactive
7,CCCC[C@]12Cc3cc(OC)c(OC)cc3[C@H](O1)C1=C(CC3(CCCCC3)OC1=O)O2,inactive
8,CC(C)=CCN1C(=O)[C@]2(O[C@H](C)CC3=CCCC32)c2c(Br)cccc21 (stereo partly specified),inactive
9,C=CCNC(=O)N1CCc2nc(CCCC)c3c(c2C1)CO[C@@H](C)C3,inactive
10,CC(C)=CCN1C(=O)C2(CC(C)=C[C@@H](C)O2)c2c(Br)cccc21 (stereo partly specified),inactive

# Biological target: Atrial natriuretic peptide receptor 1 (Homo sapiens) (UniProt P16066)
# Sequence (P16066 whole entry, looked up): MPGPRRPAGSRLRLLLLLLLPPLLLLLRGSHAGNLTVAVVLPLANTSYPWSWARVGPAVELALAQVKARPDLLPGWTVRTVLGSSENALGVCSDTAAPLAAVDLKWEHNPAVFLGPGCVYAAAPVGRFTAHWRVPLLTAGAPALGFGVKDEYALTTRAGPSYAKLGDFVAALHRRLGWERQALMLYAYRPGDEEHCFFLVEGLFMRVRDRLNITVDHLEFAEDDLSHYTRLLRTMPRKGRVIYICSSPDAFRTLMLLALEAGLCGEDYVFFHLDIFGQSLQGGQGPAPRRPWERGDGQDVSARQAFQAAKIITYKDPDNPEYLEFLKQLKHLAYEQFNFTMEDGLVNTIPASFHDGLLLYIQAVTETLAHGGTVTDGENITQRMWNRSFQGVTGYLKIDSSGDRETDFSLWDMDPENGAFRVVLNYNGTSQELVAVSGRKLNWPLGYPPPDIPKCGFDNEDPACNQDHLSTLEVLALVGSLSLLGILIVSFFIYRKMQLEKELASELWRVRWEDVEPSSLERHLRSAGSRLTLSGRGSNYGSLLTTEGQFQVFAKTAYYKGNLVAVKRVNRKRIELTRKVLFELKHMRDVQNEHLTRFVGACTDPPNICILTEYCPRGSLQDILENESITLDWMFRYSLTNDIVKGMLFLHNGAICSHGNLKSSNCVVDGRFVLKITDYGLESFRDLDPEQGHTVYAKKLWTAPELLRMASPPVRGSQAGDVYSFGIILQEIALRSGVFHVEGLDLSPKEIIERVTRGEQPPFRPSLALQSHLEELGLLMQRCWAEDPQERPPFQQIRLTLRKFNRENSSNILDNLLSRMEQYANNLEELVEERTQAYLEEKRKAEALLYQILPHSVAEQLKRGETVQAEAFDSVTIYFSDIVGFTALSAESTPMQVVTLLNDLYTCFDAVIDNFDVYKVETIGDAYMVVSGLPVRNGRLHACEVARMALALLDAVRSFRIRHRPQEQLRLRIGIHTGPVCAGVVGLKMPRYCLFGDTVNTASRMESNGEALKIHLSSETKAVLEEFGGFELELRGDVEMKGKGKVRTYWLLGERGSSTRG
# Assay: Natriuretic polypeptide receptor (hNpr1) antagonism - Pilot CMLD screen (AID 1347052);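 further: HEK293 cells with hNpr1 stimulated by hNppA peptide at 0.1 nM; cGMP level read as GloSensor luciferase luminescence after agonist stimulation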
# Conditions: HEK293 hNpr1 GloSensor cGMP luminescence, ANP-stimulated; series mostly up to 9.22 µM
row,SMILES,Potency
1,C[C@@H]1C[C@](C)(C(=O)c2ccco2)C=C1c1ccco1,inactive
2,C=C(C)C1CC23C(=O)[C@]4(C(=O)c5ccccc5)C[C@@]5(C)CCC(CC2C1(C)C)(C4=O)[C@@]35OC (stereo partly specified),inactive
3,C=CCN1c2ccccc2[C@]23C[C@@H](C(=O)OC)N(C(=O)Nc4ccccc4F)C2=NC(C(=O)OC)=C(C(=O)OC)[C@H]13,inactive
4,CC(C)(C)Nc1oc(-c2ccccc2)nc1-c1ccccc1,inactive
5,O=S(=O)(CCc1ccccc1)c1nnnn1C1CCCCC1,inactive
6,CCCCC1=CC2=C(c3ccco3)C(=O)C(C)(OC(=O)c3ccc(OC)cc3)C(=O)C2=CN1c1ccc(OC)cc1 (stereo unspecified),inactive
7,COc1ccc2c3c(c(=O)oc2c1)[C@H]1O[C@](c2ccsc2)(Cc2ccccc21)O3,inactive
8,C=CC1=C2C=C(C3CC3)N(c3ccc(OC)cc3)C=C2C(=O)C(C)(OC(=O)c2ccco2)C1=O (stereo unspecified),inactive
9,COc1cccc([C@H]2Oc3ccc(OC)cc3C(=NO[C@H](C)c3cn([C@H](CO)Cc4ccccc4)nn3)[C@H]2O)c1,inactive
10,CC(=O)C1=C(C)N(Cc2ccccc2)C(=O)NC1c1ccc(Br)cc1 (stereo unspecified),inactive
11,COc1ccc([C@]23Cc4ccccc4[C@H](O2)c2c(c4ccc(OC)cc4oc2=O)O3)cc1,inactive
12,CC1(OC(=O)C2CCCC2)C(=O)C=C2C=C(c3ccsc3)N(Cc3ccccc3)C=C2C1=O (stereo unspecified),inactive
13,COC(=O)C1=C(C(=O)OC)[C@@H]2N(C)c3ccccc3[C@@]23C[C@@H](C(=O)OC)N(C(=O)c2ccco2)C3=N1,inactive
14,O=C(c1ccccc1)[C@@H]1O[C@@H]1c1ccccc1,inactive
15,COCOc1ccc(Br)cc1C(=O)[C@@H]1O[C@@H]1c1cccc(OC)c1,inactive
16,CCOC(=O)OC[C@H]1O[C@H](C#Cc2ccc(C(C)(C)C)cc2)C=C[C@H]1OC(=O)OCC,inactive
17,COC(=O)CCCC1=CC2=C(c3ccccc3)C(=O)C(C)(OC(=O)C3CCCC3)C(=O)C2=CN1c1ccc(OC)cc1 (stereo unspecified),inactive
18,C[C@@H]1CC[C@H]2C(=O)O[C@H](COc3ccc(C(C)(C)C)cc3)CN2[C@@H]1c1ccc(Br)cc1,inactive
19,CCN1C(=S)NC(c2ccccc2)C(C(=O)OC)=C1C (stereo unspecified),inactive
20,C=C(CO[C@@H]1C=C[C@@H](c2ccccc2)O[C@@H]1COC)c1ccccc1,inactive

row,SMILES,Potency
1,CCCNC(=O)OC[C@H]1O[C@H](CCON=C(C)CCC(=O)OC[C@H]2O[C@H](C#Cc3ccccc3)C=C[C@H]2Oc2ccc(C)cc2)C=C[C@H]1Oc1ccc(OC)cc1,inactive
2,CCc1cc2c(nc1CC)CCN(CCC(C)=NO[C@@H](C)CN1CCCc3nc(C)c(C)cc31)C2,inactive
3,COC(=O)N[C@@H](c1cccc(F)c1)[C@]1(C(=O)OC)CCCC1=O,inactive
4,CCCC[C@]12Cc3cc(OC)c(OC)cc3[C@H](O1)C1=C(CC3(CCCCC3)OC1=O)O2,inactive
5,COC(=O)[C@@H]1CC[C@H](C)[C@@H](c2ccc(C)cc2)N1C(=O)c1ccc(C=NO[C@@H](C)c2cn([C@H](CO)Cc3ccccc3)nn2)cc1,inactive
6,COC(=O)[C@@H]1CC[C@H](C)[C@@H](c2ccc(C)cc2)N1C(=O)c1ccc(C=NOC[C@@H](O)COCc2ccco2)cc1,inactive
7,Cc1ccccc1Nc1oc(-c2ccccc2)nc1-c1ccccc1,inactive
8,CC(C)=CCN1C(=O)[C@]2(O[C@H](C)CC3=CCCC32)c2c(Br)cccc21 (stereo partly specified),inactive
9,COc1ccc([C@]23Cc4cc(OC)c(OC)cc4[C@H](O2)C2=C(CC(C)(C)CC2=O)O3)cc1,inactive
10,CC=Cc1cc2ccccc2c2c(C(=O)OC)c(C(=O)OC)c(C(=O)OC(C)(C)C)n12,inactive
11,N#CCCCSc1nnnn1-c1cc(C(F)(F)F)cc(C(F)(F)F)c1,inactive
12,C=CCOC(=O)C(C(C)=O)[C@@H](NC(=O)OC)c1ccc2ccccc2c1 (stereo partly specified),inactive
13,C=CCNC(=O)N1CCc2nc(CCCC)c3c(c2C1)CO[C@@H](C)C3,inactive
14,COc1ccc(-c2nc(-c3ccccc3)c(NC(C)C)o2)cc1,inactive
15,COC(=O)CC=C1c2ccccc2OC[C@@H](OC)[C@H]1C,inactive
16,CC(C)=CCN1C(=O)C2(CC(C)=C[C@@H](C)O2)c2c(Br)cccc21 (stereo partly specified),inactive
17,COC(=O)C1=C(C(=O)OC)[C@@H]2N(C)c3ccc(OC)cc3[C@@]23C[C@@H](C(=O)OC)N(C(=O)NC(C)(C)C)C3=N1,inactive
18,C=CCN=C1NC(CCc2ccccc2)C(C(=O)OC)=C(C)N1CC (stereo unspecified),inactive
19,C[C@@H]1C=CCC(=O)N[C@@H](c2ccccc2)[C@H](C)C=CCC(=O)N[C@@H]1c1ccccc1,inactive
20,COC(=O)N[C@@H](C=Cc1ccccc1)C(C(=O)OC)=C(C)NCc1ccccc1,inactive
